# According to PubChem BioAssay AID1631 (National Center for Advancing Translational Sciences (NCATS), 2009):
# In all, about 260,000 compounds went through this assay and about 890 (0.34%) were called active. Roughly 1% stayed inconclusive and do not appear here. Shown is part of a subset that was picked to be rich in actives. A call without a number means that no potency is given here. Unmarked numbers belong to inactive results. Calls follow the shape of the dose curve; as a rule, active = well fitted activation curve with a large enough effect; inconclusive = small, poorly fitted or top-dose-only effect; inactive = no such curve, though single readings can be large or run the other way.
# Target: Pyruvate kinase PKM (Homo sapiens) (UniProt P14618)
# Sequence (P14618 whole entry, looked up, canonical isoform): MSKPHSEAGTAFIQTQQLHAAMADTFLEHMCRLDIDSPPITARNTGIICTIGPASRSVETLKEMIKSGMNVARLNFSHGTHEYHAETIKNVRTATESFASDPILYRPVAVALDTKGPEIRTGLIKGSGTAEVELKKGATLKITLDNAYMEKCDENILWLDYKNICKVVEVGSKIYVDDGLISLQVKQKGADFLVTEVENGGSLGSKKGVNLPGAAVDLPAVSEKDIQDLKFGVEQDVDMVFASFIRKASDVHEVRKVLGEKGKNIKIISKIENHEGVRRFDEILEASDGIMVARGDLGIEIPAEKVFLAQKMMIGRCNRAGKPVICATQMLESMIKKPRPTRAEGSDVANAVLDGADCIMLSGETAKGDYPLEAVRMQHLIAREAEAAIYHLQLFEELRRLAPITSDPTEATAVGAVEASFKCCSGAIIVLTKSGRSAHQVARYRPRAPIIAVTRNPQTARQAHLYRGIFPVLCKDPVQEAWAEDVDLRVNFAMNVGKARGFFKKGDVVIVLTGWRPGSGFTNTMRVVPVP
# Assay: qHTS Assay for Activators of Human Muscle isoform 2 Pyruvate Kinase; also: nearly all actives have a fitted effect of over 55% in size
# Conditions: purified PKM2, Kinase-Glo ATP luminescence; Potency: activation; series mostly up to 57.5 µM
# Excerpt: NIH Chemical Genomics Center [NCGC] Matthew G. Vander Heiden, M.D., Ph.D. [Harvard Medical School, 77 Avenue Louis Pasteur, Boston, MA 02115] MLPCN Grant: 1 R03 MH085679-01 NCGC Assay Overview: Human pyruvate kinase muscle 2 (hPK-M2) enzyme was supplied as a highly purified (>95% pure) preparation from Harvard Medical School and assayed for its ability to generate ATP from ADP using phosphoenolpyruvate (PEP) as a substrate. ATP generation was detected in a coupled reaction by luciferase-mediated luminescence, an ATP-dependent process. […] The enzyme was assayed at an intermediate level of activity to screen for both inhibitors and activators.
# NCGC Assay Protocol Summary: Three uL of substrate mix (at r.t.) in assay buffer (50 mM Imidazole pH7.2, 50 mM KCl, 7 mM MgCl2, 0.01% Tween 20, 0.05% BSA) was dispensed into white solid bottom 1,536 well microtiter plates so that the final concentrations of substrates in the assay were 0.1 mM ADP and 0.5 mM PEP. 23 nL of compound were delivered by a pin tool and 1 uL of enzyme mix in assay buffer (4 degree Celsius) was added. Plates were incubated at room temperature for 1 hour. Two uL of detection mix (Kinase-Glo, Promega; at 4 degree Celsius protected from light) was added and luminescence read by a ViewLux (Perkin Elmer) at 5 second exposure/plate. Data were normalized to the uninhibited and AC100 inhibition (no enzyme). To monitor activation, the first column contained a titration of the activator, NCGC00031955-01 (16-point 1:2 dilutions in duplicate starting at 57 uM) and the first 16 rows of column 4 contained 57 uM of NCGC00031955-01.
# Potency is read from the fitted curve at half-maximal effect.
SMILES,Potency,activation
COc1ccc(C2=NN(C(=O)CCC(=O)O)C(c3cccs3)C2)cc1OC (centres undefined),inactive,–
Cc1ccc(NS(=O)(=O)c2cc3c(cc2C)NC(=O)CO3)cc1,5.62 µM (active),–
O=C(NCc1ccc2c(c1)OCO2)C1CCCN(S(=O)(=O)c2cccs2)C1 (centres undefined),inactive,–
CCc1ccc(CNC(=O)C2CCN(c3nnc(C)c4c(C)n(-c5ccc(C)cc5)nc34)CC2)cc1,–,"-0.982% [at 0.46 µM, 0% is enzyme alone, no compound]"
Cc1ccc(-n2ncc3c2CC(C)(C)CC3NC(=O)Cc2c(C)noc2C)cc1 (centres undefined),inactive,–
C=CC(=O)c1ccc2ccccc2c1,10 µM (active),–
CCC(C)c1ccc(NC(=S)N2CCCC2)cc1 (centres undefined),inactive,–
Cc1ccc(S(=O)(=O)NC2CCCCCC2)cc1C(N)=O,inactive,–
CC(CN1CCOCC1)OC(=O)c1ccc(C(C)(C)C)cc1 (centres undefined),inactive,–
COc1ccc(-c2oc3ncnc(NCCCO)c3c2-c2ccc(OC)cc2)cc1,inactive,–
O=C(NCc1cccs1)C1CCN(S(=O)(=O)c2ccc3c(c2)OCCO3)CC1,3.98 µM (active),–
CC(C)(C)NC(=O)Cn1nnc(-c2ccccc2Cl)n1,inactive,–
O=C(NCc1ccccn1)C1CCN(S(=O)(=O)c2ccc(Br)cc2)CC1,inactive,–
C=C(C)Cn1c(SCC(=O)NCc2ccco2)nc2sc3c(c2c1=O)CCC3,inactive,–
CCC(C)c1ccccc1NC(=O)CN(C)CC(=O)Nc1ccccc1SC (centres undefined),inactive,–
CCOc1cc(/C=N/Nc2cc(C)nc3ccc(C)cc23)ccc1O,inactive,–
S=C(Nc1ccc(Br)cc1)NC1CCN(Cc2ccccc2)CC1,inactive,–
O=C(C1CCC(=O)N(C2CC2)C1)N1CCN(c2ccc(Cl)cc2)CC1 (centres undefined),inactive,–
COC(=O)c1ccc(CN2CCCC(C(=O)Nc3cccc(-n4cnnn4)c3)C2)cc1 (centres undefined),inactive,–
CC(=O)Nc1cccc(Nc2nc(-c3cccs3)nc3ccccc23)c1,inactive,–
Cc1cc(C(F)(F)F)nc(SCC(=O)Nc2nccs2)n1,inactive,–
COCc1cc(=O)n2[nH]c(C)c(-c3ccccc3)c2n1,–,"-8.06% [at 11.5 µM, 0% is enzyme alone, no compound]"

SMILES,Potency,activation
Cc1cccc(CSc2nc3c(c(=O)n2C)SCC3)c1,15.8 µM (active),–
Cc1ccc(NC(=O)CSc2cccc3cccnc23)c(C)c1,inactive,–
O=S(=O)(c1ccc2c(c1)OCCO2)N1CCc2ccccc21,inactive,–
Cc1cccc(-n2ncc(Cl)c(Cl)c2=O)c1,inactive,–
CC(=O)N1CCc2c(sc(NC(=O)CCS(=O)(=O)c3ccccc3)c2C#N)C1,inactive,–
CCCc1cc(C(=O)N2CCCC(CO)(CCCc3ccccc3)C2)n(C)n1 (centres undefined),inactive,–
CCCOc1ccc(/C=N/NC(=O)C2CC2)c(OCCC)c1,inactive,–
Cc1ccccc1CN1C[C@@H]2C[C@@H](c3ccc4nsnc4c3)N3CCC[C@@]23C1=O,inactive,–
c1ccc(Cc2ccc(OCCn3ccnc3)cc2)cc1,inactive,–
Cc1ccc(CN2CCN(Cc3cn(C)nc3-c3ccccc3)CC2CCO)o1 (centres undefined),inactive,–
CCC(C)(C)NC(=O)C(c1ccc(O)cc1)N(Cc1ccco1)C(=O)CCC(=O)Nc1ccccn1 (centres undefined),inactive,–
COc1ccc(C(=O)NCC(=O)N/N=C/c2cccnc2)cc1,–,"0.538% [at 0.46 µM, 0% is enzyme alone, no compound]"
CC(=O)c1cc(C#N)c(SCC(=O)C(C)(C)C)nc1C,inactive,–
Cc1ccc(C)c(OCc2cc(C(=O)N3CCN(c4cnccn4)CC3)no2)c1,inactive,–
O=C(Nc1nc2ccc([N+](=O)[O-])cc2s1)c1ccc(S(=O)(=O)N2CCCc3ccccc32)cc1,inactive,–
C=CCNC(=O)CSc1nc2scc(-c3ccco3)c2c(=O)n1CC=C,inactive,–
COc1ccc(CCn2c(=N)c(C(=O)NCc3ccco3)cc3c(=O)n4cccc(C)c4nc32)cc1,inactive,–
C/C(=N\NC(=O)c1ccoc1C)c1ccccc1O,inactive,–
COc1cc(/C=N\Nc2nc(-c3cccs3)c(NC(C)=O)s2)ccc1O,11.2 µM (active),–
Cc1cc(C)n(C(=O)c2ccc(S(=O)(=O)N3CCCC3)cc2)n1,inactive,–
CN(C(=O)CSc1nncc2ccccc12)C1CCCCC1,inactive,–
CCC(=O)Nc1c(S(=O)(=O)c2ccccc2)c2nc3ccccc3nc2n1Cc1ccccc1,inactive,–

SMILES,Potency,activation
CCOC(=O)C1(Cc2ccccc2C)CCCN(C(=O)c2ccc(COC)o2)C1 (centres undefined),inactive,–
O=S(=O)(NC1CCCCC1N1CCN(c2ccccc2F)CC1)c1ccccc1 (centres undefined),inactive,–
CN(C(=O)CC1C(=O)NCCN1Cc1ccc(F)cc1Cl)C1CCCCC1 (centres undefined),inactive,–
CC(=O)c1ccc2c(ccc3ccccc32)c1,inactive,–
Cc1ccc(C)c(S(=O)(=O)Nc2cccc(-n3cnnn3)c2)c1,14.1 µM (active),–
O=c1cc(CO)oc(C(Nc2cccc(C(F)(F)F)c2)c2ccccn2)c1O (centres undefined),25.1 µM (active),–
C/C=C\C=C\C(=O)N1CC2(CC(c3cccc(NC(=O)/C(C)=C\C)c3)=NO2)C[C@H]1C(N)=O (some centres undefined),3.55 µM (active),–
CCc1ccccc1OCC(=O)Nc1ccc2c(c1)OCCO2,inactive,–
CN(NS(=O)(=O)c1cccs1)c1ncc(C(F)(F)F)cc1Cl,inactive,–
CCCC(C(=O)NC1CCCC1)N(C(=O)Cn1nnc(-c2ccc(C)o2)n1)c1cccc(O)c1 (centres undefined),inactive,–
O=C(NCC1CCCO1)c1cc2c([nH]c3ccccc32)c(-c2ccc(F)cc2)n1 (centres undefined),inactive,–
Clc1cccc(Cl)c1OCCOCCNCc1ccccc1,inactive,–
Cc1cc(NC(=O)CSc2nnc(-c3ccc(Cl)s3)o2)no1,2.51 µM (active),–
CCOc1ccccc1NC(=S)NC(=O)CCc1ccccc1,inactive,–
Cc1cc(C)cc(OCc2nnc(SCC(=O)Nc3ccccc3)o2)c1,inactive,–
COC(=O)COc1ccc(S(=O)(=O)Nc2ccc(NC(C)=O)cc2)cc1,inactive,–
O=C(Nc1cccc(C(F)(F)F)c1)c1cnccn1,inactive,–
CCCOC1CCCN(C(=O)c2cc(COc3cncc(Cl)c3)on2)C1 (centres undefined),inactive,–
O=C(NC(=S)Nc1ccc(Cl)cc1Cl)C1CC1,inactive,–
COc1ccccc1-c1nnc(SCC(=O)Nc2ccccc2)o1,inactive,–
